This note sets out measurements from PubChem BioAssay (NCI).

Test systems include NCI-H23 lung; NCI-H226 lung; NCI-H322M lung; HOP-62 NSCLC; NCI-H460 lung; HOP-92 NSCLC; NCI-H522 lung; A549/ATCC NSCLC; 786-0 renal; COLO 205 colon.
Test in all cases: NCI-60 one-dose screen, 48 h (100 = growth as untreated, 0 = no growth, -100 = all killed)
Common to all, as to details: 10 µM

Molecules are shown by their SMILES. About 83,000 compounds went through this panel and 20% of them were active in at least one assay; those are over-represented in the sample as a whole.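 Negative percent growth values reflect cell death: -40 means 40% of the cells present at the start died, and -100 means all died.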 A number with no mark means an inactive call. Active and inactive are the calls of the source. How the source made its calls: active means growth percent below 10; inactive means the rest.

Consider `C[C@]12CC[C@H]3[C@@H](CC=C4C[C@@H](O)CC[C@@]43C)[C@@H]1CC[C@@H]2C(=O)C/C=N/O`, for which the growth in the experiment with NCI-H23 lung is 86.6%; in the experiment with NCI-H226 lung, 107%; in the experiment on NCI-H322M lung, 88.5%; in the experiment with HOP-62 NSCLC, 76.8%; in the experiment with NCI-H460 lung it was 97.9%; in the experiment with HOP-92 NSCLC, 54.9%. The growth in the experiment on NCI-H522 lung is 79.4%; with A549/ATCC NSCLC, 89.5%; in the experiment on 786-0 renal, 90.8%; in the experiment on COLO 205 colon it was 101%.

For `C=CCn1ccc(=O)nc1SC`, the growth in the experiment with NCI-H23 lung is 107%; in the experiment with NCI-H226 lung it was 112%; with NCI-H322M lung, 111%; in the experiment with HOP-62 NSCLC, 97.1%; with NCI-H460 lung, 104%; in the experiment with HOP-92 NSCLC it was 97.3%. The growth with NCI-H522 lung is 100%; with A549/ATCC NSCLC, 111%; with 786-0 renal, 101%; with COLO 205 colon, 106%.

With `CCc1cc2n(n1)-c1ncc(C(=O)OC)cc1Oc1ccccc1-2`, the growth with NCI-H23 lung was 104%; with NCI-H226 lung it was 99.8%; in the experiment on NCI-H322M lung, 108%; in the experiment on HOP-62 NSCLC, 95.4%; with NCI-H460 lung it was 104%; in the experiment on HOP-92 NSCLC, 86.2%. For the same molecule, the growth with NCI-H522 lung was 94.2%; in the experiment on A549/ATCC NSCLC, 91.4%; in the experiment on 786-0 renal it was 100%; in the experiment on COLO 205 colon, 116%.

Take `O=S(=O)(NCCO)c1ccc(OCCOc2ccc(S(=O)(=O)NCCO)cc2)cc1`: the growth with NCI-H23 lung is 96.6%; in the experiment on NCI-H226 lung it was 91.3%; with NCI-H322M lung it was 90.4%; in the experiment on HOP-62 NSCLC, 90.7%; in the experiment on NCI-H460 lung, 111%; in the experiment with HOP-92 NSCLC it was 81.1%. The growth with NCI-H522 lung was 91.7%; in the experiment on A549/ATCC NSCLC it was 95%; in the experiment with 786-0 renal, 96.9%; in the experiment on COLO 205 colon it was 104%.

As for `O=C(O)CN1C(=O)C=CC1=O`, the growth with NCI-H23 lung was 106%; with NCI-H226 lung, 108%; in the experiment on NCI-H322M lung it was 90.9%; in the experiment with HOP-62 NSCLC it was 107%; with NCI-H460 lung, 107%; with HOP-92 NSCLC, 111%. Besides, the growth is 103% with NCI-H522 lung, 108% in the experiment with A549/ATCC NSCLC, 103% in the experiment with 786-0 renal and 94.8% in the experiment on COLO 205 colon.

On to `CCNC(=S)NN`, for which the growth with NCI-H23 lung was 93.1%; in the experiment on NCI-H226 lung, 99.1%; in the experiment with NCI-H322M lung, 78.7%; with HOP-62 NSCLC, 76.2%; in the experiment with NCI-H460 lung, 95.6%; in the experiment with HOP-92 NSCLC, 87.3%. In addition, the growth is 105% in the experiment on NCI-H522 lung, 72.5% in the experiment with A549/ATCC NSCLC, 99.5% in the experiment with 786-0 renal and 106% in the experiment with COLO 205 colon.

As for `COc1ccc2c(c1)/C(=C/c1cc(OC)c(OC)c(OC)c1)C(=O)N2C`, the growth is 34.2% with NCI-H23 lung; 19.3% in the experiment on NCI-H226 lung; 39.5% in the experiment with NCI-H322M lung; 57.5% with HOP-62 NSCLC; -6.11% (active) in the experiment on NCI-H460 lung; -7.03% (active) with HOP-92 NSCLC. Moreover, the growth in the experiment on NCI-H522 lung was -15.1% (active); in the experiment on A549/ATCC NSCLC, 14.5%; in the experiment on 786-0 renal, 29.4%; in the experiment on COLO 205 colon, -36.8% (active).

Turning to `COc1ccc(-c2nc(NC(=O)CS(=O)(=O)c3ccc(F)cc3)sc2C)cc1`, the growth with NCI-H23 lung was 37%; in the experiment on NCI-H226 lung, 93.9%; in the experiment on NCI-H322M lung it was 69.5%; in the experiment with HOP-62 NSCLC, 65.3%; in the experiment on NCI-H460 lung, 59.2%; in the experiment on HOP-92 NSCLC, 37%. Besides, the growth with NCI-H522 lung was 49%; in the experiment on A549/ATCC NSCLC it was 54.2%; in the experiment on 786-0 renal, 60.9%; with COLO 205 colon it was 88.8%.

As for `O=C(CCCC(=O)N/N=C/c1cc(Cl)ccc1O)N/N=C\c1cc(Cl)ccc1O`, the growth was 38.4% in the experiment with NCI-H23 lung; 40.7% with NCI-H226 lung; 23.7% with NCI-H322M lung; 24.1% in the experiment on HOP-62 NSCLC; 10.2% in the experiment with NCI-H460 lung; 24.4% with HOP-92 NSCLC. The growth in the experiment with NCI-H522 lung is 18.3%; with A549/ATCC NSCLC, 29.5%; in the experiment on 786-0 renal, 24.8%; in the experiment with COLO 205 colon, 16.3%.

Take `Cc1cc(/C=C2\SC(=Nc3ccccc3)N(C3CCCC3)C2=O)c(C)n1-c1ccc(Cl)cc1`: the growth was -19.8% (active) with NCI-H23 lung; -66.6% (active) in the experiment with NCI-H226 lung; -55% (active) in the experiment with NCI-H322M lung; -69.6% (active) in the experiment with HOP-62 NSCLC; -57.4% (active) in the experiment on NCI-H460 lung; -74.2% (active) with HOP-92 NSCLC. Further, the growth was -66.8% (active) in the experiment with NCI-H522 lung, -27.5% (active) with A549/ATCC NSCLC, -85.1% (active) in the experiment on 786-0 renal and -94.5% (active) with COLO 205 colon.

As to `N#Cc1cnc2ccc(NCc3cnc[nH]3)cc2c1Nc1ccc(F)c(Cl)c1`, the growth is 78.8% in the experiment on NCI-H23 lung; 88.2% with NCI-H226 lung; 1.96% (active) in the experiment on NCI-H322M lung; 94.3% with HOP-62 NSCLC; 62.5% with NCI-H460 lung; 51.9% with HOP-92 NSCLC. Further, the growth was 10.2% in the experiment with NCI-H522 lung, 70.9% in the experiment with A549/ATCC NSCLC, 65.7% in the experiment with 786-0 renal and 96.9% with COLO 205 colon.

Consider `CN(C)CCCN(Cc1ccccc1O)C(=S)Nc1ccc(Cl)cc1`, for which the growth with NCI-H23 lung is 108%; in the experiment with NCI-H226 lung, 94.5%; in the experiment on NCI-H322M lung, 98.1%; in the experiment on HOP-62 NSCLC, 108%; in the experiment with NCI-H460 lung, 102%; with HOP-92 NSCLC, 86.8%. Moreover, the growth is 96% in the experiment with NCI-H522 lung, 98.1% in the experiment on A549/ATCC NSCLC, 107% in the experiment with 786-0 renal and 113% with COLO 205 colon.

For `CC(Oc1ccc(Cl)cc1)c1ccccc1` (stereo not given), the growth with NCI-H23 lung is 102%; with NCI-H226 lung, 93%; in the experiment with NCI-H322M lung, 87.1%; with HOP-62 NSCLC it was 98.3%; with NCI-H460 lung, 104%; with HOP-92 NSCLC, 95%. For the same molecule, the growth with NCI-H522 lung is 103%; in the experiment with A549/ATCC NSCLC it was 102%; in the experiment with 786-0 renal it was 98.5%; in the experiment with COLO 205 colon, 105%.

As for `COc1ccc(-c2nnc(SC/C(=N\O)c3ccccc3)o2)cc1`, the growth was 89.3% in the experiment with NCI-H23 lung; 95.5% in the experiment with NCI-H226 lung; 113% in the experiment on NCI-H322M lung; 97.7% with HOP-62 NSCLC; 98.8% in the experiment with NCI-H460 lung; 98.4% in the experiment with HOP-92 NSCLC. Further, the growth in the experiment on NCI-H522 lung is 71.4%; with A549/ATCC NSCLC it was 107%; with 786-0 renal, 97.2%; with COLO 205 colon, 110%.
